# Measured values as given in PubChem BioAssay.
# Entries with a potency or affinity are not part of this list. The source made the active and inactive calls. The rule behind the calls is not given here.
# Experiments:
# [1] = A549 cell cytotoxicity, dose response, cytotoxicity control, plate reader, cherry-pick, antagonist series (AID 743412)
# [2] = toxicity toward HepG2 liver cells – cell-based, plate reader, cherry-pick, antagonist series, cytotoxicity control, dose response (AID 743416)
# [3] = biological target: Melanocortin receptor 4 (Homo sapiens) (UniProt P32245); assay: blockade of melanocortin 4 receptor signaling – cell-based, plate reader, cherry pick, counter-screen for LGR2 antagonist project, dose response (AID 743444)
SMILES,outcome [1],outcome [2],outcome [3]
O=C(O)c1ccc(N/N=C/c2ccc(OC(=O)c3cccc(Cl)c3)cc2)cc1,inactive,inactive,–
Cc1cc(C(=O)COC(=O)c2cccn2C)c(C)n1Cc1ccco1,inactive,inactive,–
CCOC(=O)c1cn2nc(N3CCCCC3)ccc2n1,inactive,inactive,–
O=C(O)c1cccc(Nc2ccnc(Nc3cccc(C(=O)O)c3)n2)c1,inactive,inactive,–
O=C(Nc1cccnc1)c1cc(-c2ccc3c(c2)OCO3)on1,inactive,inactive,–
OC1CCC(Nc2ccn3nc(-c4cccc(OCc5ccccc5)c4)cc3n2)CC1 (stereo not drawn),inactive,inactive,–
Cc1ccc2nc(-c3ccc(NC(=O)c4cccnc4)cc3)oc2c1,inactive,inactive,–
Cc1cc(C(=O)COC(=O)c2ccccc2O)c(C)n1CC1CCCO1 (stereo not drawn),inactive,inactive,–
Cc1cnc(NC(=O)c2ccc(OCC3CCCO3)cc2)s1 (stereo not drawn),inactive,inactive,–
Cc1ccc(C(=O)C2C(=O)C3CCC2C3)cc1 (stereo not drawn),inactive,inactive,–
O=C(CN1C(=O)c2ccccc2S1(=O)=O)c1ccc2c(c1)OCCCO2,inactive,inactive,–
CCn1c(C)cc(C(=O)CN2C(=O)c3ccccc3S2(=O)=O)c1C,inactive,inactive,–
CCOc1ccc(C(=O)Nc2cccc(C(=O)O)c2C)cc1Cl,inactive,inactive,–
O=C(O)c1ccc(Nc2nc3c(s2)CCCC3)cc1,inactive,inactive,–
COc1ccc(-c2cc(C(=O)N3CCCC3)no2)cc1,inactive,inactive,–
COc1cccc(-c2cc(C(=O)N3CCCCCC3)no2)c1,inactive,inactive,–
COc1cc(SC)ccc1C(=O)Nc1ncc(C)s1,inactive,inactive,–
Cc1cccc(-n2ncc3c(N(C)C4CCCCC4)ncnc32)c1,inactive,inactive,–
Cc1ccc2nc(-c3ccc(NC(=O)C(C)Sc4nncs4)cc3)sc2c1 (stereo not drawn),inactive,inactive,–
O=C(c1cc(-c2ccc(Cl)cc2Cl)on1)N1CCCC1,inactive,inactive,–
c1ccc(-n2ncc3c(N4CCCCC4)ncnc32)cc1,inactive,inactive,–
O=C(O)c1c2c(nc3ccccc13)/C(=C/c1ccc(O)cc1)CC2,inactive,inactive,–
Nc1c(C(=O)Nc2cccc(C(=O)O)c2)sc2nc3c(cc12)CCCC3,inactive,inactive,–

SMILES,outcome [1],outcome [2],outcome [3]
Cc1c(NC(=O)c2cccc(NC(=O)COc3ccccc3C#N)c2)c(=O)n(-c2ccccc2)n1C,inactive,inactive,–
O=C(COc1ccc2ccccc2c1)Nc1nccs1,inactive,inactive,–
CSc1nc2ccc(NC(=O)c3ccccn3)cc2s1,inactive,inactive,–
O=C(Nc1ccc(Cl)c(S(=O)(=O)N2CCOCC2)c1)c1ccc2c(c1)OCCO2,inactive,inactive,–
CN(C)c1ccc(-c2nc3cc(N)ccc3o2)cc1,inactive,inactive,–
c1ccc(-n2cnnc2SCc2cn3cccnc3n2)cc1,inactive,inactive,–
Cc1ccc(NC(=O)c2cnn(-c3ccccc3)c2C)cc1C,inactive,inactive,–
Cc1ccc(-c2cc(C(=O)N3CCOCC3)no2)cc1,inactive,inactive,–
CCCCN(CCCNC(=O)c1ccc2c(c1)NC(=O)CN2C)c1ccccc1,inactive,inactive,–
O=C(C[C@H]1CC[C@H](NS(=O)(=O)c2cccc(F)c2)[C@@H](CO)O1)N1CCCCC1,inactive,inactive,inactive
CC(=O)c1ccc(S(=O)(=O)N2CCC(NC(=O)Nc3cccc(F)c3)CC2)cc1,inactive,inactive,inactive
CCc1ccc2ncc(S(=O)(=O)c3ccc(C)c(C)c3)c(N3CCCC3)c2c1,inactive,inactive,inactive
O=C(C[C@H]1C=C[C@@H](NC(=O)C2CCC2)[C@H](CO)O1)NCCCN1CCOCC1,inactive,inactive,inactive
COc1ccc(S(=O)(=O)Nc2ccc3c(c2)C(=O)N([C@H](C)CO)C[C@H](C)[C@H](CN(C)S(=O)(=O)c2ccc(F)cc2)OCCCC[C@@H](C)O3)cc1,inactive,inactive,inactive
Cc1ccnc(NC(=O)c2cccc(S(=O)(=O)N3CCN(c4ccccc4)CC3)c2)c1,inactive,inactive,–
CC(C)(C)NC(=O)c1cccc(NC(=O)c2ccc3c(c2)C(=O)N(C(C)(C)C)C3=O)c1,inactive,inactive,inactive
Clc1ccccc1/C=C/c1nc(-c2ccccn2)no1,inactive,inactive,–
COc1ccc(S(=O)(=O)N2CCN(C(=O)c3ccc(C)o3)CC2)cc1,inactive,inactive,inactive
O=C(NCCc1ccccc1)c1ccc2c(c1)OCO2,inactive,inactive,–
C[C@H](CO)N1C[C@H](C)[C@H](CN(C)C(=O)Nc2ccccc2)OCCCC[C@H](C)Oc2ccc(NC(=O)NC3CCCCC3)cc2C1=O,inactive,inactive,inactive
C[C@H](CO)N1C[C@H](C)[C@H](CN(C)Cc2ccccc2)Oc2c(NS(=O)(=O)c3cn(C)cn3)cccc2C1=O,inactive,inactive,inactive
COc1ccc(-c2nc(N)n(C(=O)c3cccs3)n2)cc1,inactive,inactive,inactive
COc1ccccc1C=NNC(=O)c1ccncc1,inactive,inactive,inactive
